GDH-TPI counter: inhibits GDH-TPI coupling enzymes, artifact for Mtb FBA screen. hit rate 1.2% among 360,000. inhibition, % at 4.8 µM. GDH-TPI coupled enzyme counterscreen, NADH absorbance;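 note: 0% = DMSO wells and 100% = wells lacking the enzyme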
CCHF vOTU inh-1: blocks the CCHF virus ovarian tumor domain protease. CCHFV vOTU protease, Pep-AMC fluorescence. inhibition, % at 11.5 µM. hit rate 0.55% among 370,000; note: 0% = vehicle wells with enzyme and 100% = no enzyme wells
FBA Mtb inh: inhibits M. tuberculosis FBA enzyme; P9WQA3; purified M. tuberculosis FBA, fluorescence read-out; inhibition, % at 1 µM; hit rate 2.3% among 360,000; AID 588726; in the data active = inhibition above about 27%;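 note: 0% = vehicle and 100% = reference inhibitor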
RecA intein inh: Mtb RecA intein splicing inhibition; P9WHJ3; hit rate 0.75% among 290,000; inhibition, % (test concentration not listed); cell-free RecA intein splicing, fluorescence; in the data active = inhibition above about 30%;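 note: 0% = vehicle wells and 100% = reference inhibitor control wells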
Target sequence (P9WHJ3 whole entry, looked up): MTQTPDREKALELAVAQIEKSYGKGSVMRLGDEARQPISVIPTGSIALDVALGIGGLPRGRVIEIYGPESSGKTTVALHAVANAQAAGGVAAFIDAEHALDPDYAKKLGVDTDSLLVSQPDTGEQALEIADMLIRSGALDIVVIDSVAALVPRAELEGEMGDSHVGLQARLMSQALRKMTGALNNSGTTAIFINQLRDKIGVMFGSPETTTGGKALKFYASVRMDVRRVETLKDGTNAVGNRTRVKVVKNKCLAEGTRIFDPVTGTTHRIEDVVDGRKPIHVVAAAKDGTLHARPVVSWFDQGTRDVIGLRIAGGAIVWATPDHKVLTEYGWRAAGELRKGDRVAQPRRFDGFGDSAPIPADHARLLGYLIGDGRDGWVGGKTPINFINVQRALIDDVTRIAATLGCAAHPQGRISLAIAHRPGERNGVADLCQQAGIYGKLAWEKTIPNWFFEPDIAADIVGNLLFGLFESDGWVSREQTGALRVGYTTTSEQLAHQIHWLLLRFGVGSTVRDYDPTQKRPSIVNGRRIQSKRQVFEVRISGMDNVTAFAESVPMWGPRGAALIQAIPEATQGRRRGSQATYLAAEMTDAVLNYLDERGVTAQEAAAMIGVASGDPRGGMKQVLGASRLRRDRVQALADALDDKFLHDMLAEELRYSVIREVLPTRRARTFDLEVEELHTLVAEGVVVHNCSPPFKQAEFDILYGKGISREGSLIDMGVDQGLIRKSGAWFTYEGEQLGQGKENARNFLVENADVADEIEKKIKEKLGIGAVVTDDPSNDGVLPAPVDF
CCHF vOTU inh-2: CCHFV vOTU protease inhibition, confirmation; shares compounds with CCHF vOTU inh-1; Recombinant CCHFV vOTU, Pep-AMC fluorescence; inhibition, % at 11.5 µM; hit rate 17% among 1,900; AID 686976
* marks the source's active call; other numbers are inactive results; . = no result given. Sampled rows, rich in hits. Any-hit rate of the full collection: about 4.2%. Cut-off read from the data, not from the text of the source, unless noted: active = inhibition above about 30%; inactive = the rest.

SMILES	GDH-TPI counter	CCHF vOTU inh-1	FBA Mtb inh	RecA intein inh	CCHF vOTU inh-2
CC(C)NC(=O)N(C)C[C@@H]1OCCCC[C@@H](C)Oc2ccc(NC(=O)Nc3ccc(F)cc3)cc2C(=O)N([C@H](C)CO)C[C@@H]1C	.	32.2*	1.4	.	-2.8
Cc1c(Cl)cccc1NC(=O)COC(=O)C12CC3CC(CC(O)(C3)C1)C2	7.7	3.0	1.1	.	.
CCN1CCN(C2=C(NS(=O)(=O)c3ccc(Br)cc3)C(=O)c3ccccc3C2=O)CC1	2.6	78.1*	2.9	0.6	19.0
Cc1onc(-c2ccccc2Cl)c1C(=O)N1CCC(Cc2ccccc2)CC1	4.3	31.6*	2.0	10.3	-22.6
Cn1cccc1-c1nc2ccc(NC(=O)c3ccco3)cc2[nH]1	27.1	24.5	-0.4	-5.3	.
CNCc1ccccc1Sc1cc(O)ccc1O	1.5	29.7*	0.2	.	3.6
Cc1cc(Cl)c(C)c(S(=O)(=O)Oc2ccccc2NC(=O)CCC(=O)O)c1Cl	6.5	33.2*	2.0	.	-5.8
COc1cc(C(=O)OCC(=O)c2cc(C)n(C)c2C)cc(OC)c1OC	-9.3	-1.6	-6.6	-0.3	.
CC(C)(C)c1ccc(Cn2nnc3c(=O)[nH]c(C4CCN(C(=O)Cc5cccs5)CC4)nc32)cc1	-2.8	18.5	-1.5	9.4	.
COc1cc(N)c2ncccc2c1OC	9.9	40.0*	0.3	.	3.3
Cc1n[nH]c(C)c1S(=O)(=O)NCCc1ccccc1	.	2.3	.	.	.
COc1cccc(CNC(=O)c2cccc(Br)c2)c1	8.1	-8.7	-0.5	0.2	.
COCOc1ccc(-c2ncc(OCCN3CCCC3=O)nc2NC(=O)c2cc3ccccc3s2)cc1	20.9	-7.4	-1.8	.	.
Oc1c(Br)cc(Br)cc1CNc1cccc2cccnc12	13.9	115.7*	-2.9	13.5	12.3
COc1ccccc1NC(=O)COC(=O)CCC(=O)c1cccs1	0.0	-5.3	-2.1	.	.
Cc1cc(C(=O)O)ccc1-n1c(C)cc(/C=C(/C#N)C(=O)Nc2ccccc2)c1C	10.7	33.4*	-3.6	1.4	-6.8
CNC(=O)CCCCCNS(=O)(=O)c1ccc(C)cc1	-1.2	31.0*	-2.2	0.9	-8.3
O=C(/C=C/c1cccc(Cl)c1)OCC(=O)c1ccc[nH]1	-6.2	34.9*	1.5	.	2.8
CCN(CC)C(=O)C1=C(C)N(Cc2ccc(C(C)(C)C)cc2)C(=O)C(CC(=O)NC(c2ccccc2)c2ccccc2)C1 (stereo not given)	6.2	21.9	2.0	.	.
CCCCCCn1c(=O)n2n(c1=O)[C@@H]1CN(S(=O)(=O)c3ccc(C)cc3)C[C@]1(O)[C@@H](OC(=O)NCc1ccc(OC)c(OC)c1)C2	6.6	43.5*	1.4	.	-9.2
COc1c2c(c(OC)c3c1c(=O)c1ccccc1n3C)OCO2	1.7	54.2*	-1.6	.	-19.8
CCN(CC)c1ccc(/C=N/NC(=O)c2nnn(-c3nonc3N)c2C(C)C)c(O)c1	10.4	31.4*	1.2	-4.3	-19.7
O=C1c2ccccc2C(=O)N1OS(=O)(=O)c1ccc(F)cc1	0.9	2.8	23.4	-4.3	.
O=C(COc1ccc2c3c(c(=O)oc2c1)CCC3)N1CCN(c2ccccc2)CC1	9.6	8.6	9.0	5.0	.
O=C(COC(=O)c1ccc([N+](=O)[O-])s1)Nc1ncc(C(F)(F)F)cc1Cl	12.5	49.1*	-1.4	-0.6	64.0*
SMILES	GDH-TPI counter	CCHF vOTU inh-1	FBA Mtb inh	RecA intein inh	CCHF vOTU inh-2
CCOC(=O)c1sc(NC(=O)c2ccc(Br)o2)cc1C	19.8	30.6*	0.2	2.0	-3.9
CC(=O)N1CCc2c(sc(NC(=O)C3CC3)c2-c2nc3ccccc3s2)C1	-3.4	49.6*	3.7	30.3*	-20.1
CC(C)CN1CC(COCc2ccccc2)Oc2ccccc2S1(=O)=O (stereo not given)	1.0	3.9	0.3	.	.
CCCC[n+]1ccn(C2=C([O-])c3ccccc3C(=O)/C2=N\S(=O)(=O)c2ccc(Br)cc2)c1	7.0	24.6	-2.5	6.1	.
Cc1ccc(-n2c(-c3cnccn3)n[nH]c2=S)cc1	10.4	29.6*	-1.3	-2.0	-9.8
C=CCC[C@@H](Cc1ccc(F)cc1)C(=O)OC[C@H](C)NC(=O)[C@@H](CC=C)CC(=O)N(CCO)Cc1ccccc1	-5.5	31.6*	-3.3	.	4.9
COc1ccc2cc3cc(C(=O)N4CC(C)CC(C)C4)oc3nc2c1 (stereo not given)	16.5	.	19.4	3.6	.
CCCCc1c(-c2ccccc2OC)ncn1CCc1ccccc1Cl	.	31.4*	.	.	9.1
Cc1cc(C)cc(OCCCN2CCC(C(O)(c3ccccc3)c3ccccc3)CC2)c1	.	10.5	.	.	.
COc1cc(C(c2c(C(=O)O)[nH]c3ccccc23)c2c(C(=O)O)[nH]c3ccccc23)ccc1OCc1ccccc1	6.4	38.7*	2.1	16.5	22.5
COC(=O)[C@]1(Cc2ccccc2)N[C@H](c2ccc(-c3ccc4c(c3)OCO4)cc2)[C@@H]2C(=O)N(C)C(=O)[C@@H]21	12.6	9.1	4.5	1.7	.
O=C(N/N=C/c1cccs1)c1cccc(NC(=O)c2ccc(Cl)cc2)c1	.	45.6*	.	-0.5	5.2
COc1cc(/C=N\NC(=O)c2c(C)nc3cc(C)ccn23)ccc1O	29.2	11.9	3.9	-2.6	.
CC1(C(=O)NCc2cccc(C(F)(F)F)c2)CCN1C1Cc2ccccc2C1 (stereo not given)	-4.6	16.9	-0.6	.	.
COc1cc(NC(C)CCCNC(C)C)c2ncccc2c1OC (stereo not given)	6.1	17.3	5.3	.	.
O=C(CSc1nnc(-c2cnccn2)n1-c1ccccc1)c1ccccc1Br	.	-4.9	.	.	.
O=C(NC1CCCCN(Cc2cccc(Cl)c2)C1=O)c1ccccn1 (stereo not given)	.	-2.3	.	.	.
O=C(COC(=O)c1n[nH]c2ccccc12)NC(=O)NCc1ccco1	7.4	34.9*	12.9	5.2	-11.1
COc1ccccc1N(/N=C1\Sc2ccccc2C1=O)C(C)=O	6.4	31.6*	-1.4	15.1	5.2
CCCCN(C(=O)/C=C/c1ccc(OC)cc1)C1CCS(=O)(=O)C1 (stereo not given)	10.2	2.2	-2.5	0.1	.
CC1COCC(C)N1C1=C(Cl)C(=O)c2ccccc2C1=O (stereo not given)	12.4	86.8*	-0.2	.	89.7*
C[C@H]1CN([C@@H](C)CO)C(=O)c2cccc(NC(=O)c3ccc(-c4nccs4)cc3)c2O[C@@H]1CN(C)C(=O)NC1CCCCC1	5.8	0.4	-2.8	.	.
CC(C)c1ccc(NC2CCCN(C(=O)CCc3cn[nH]c3)C2)cc1 (stereo not given)	-4.5	-3.4	-3.2	-3.9	.
COc1ccccc1NS(=O)(=O)c1cccc(C(=O)NCC(c2ccco2)N(C)C)c1 (stereo not given)	1.7	-4.5	1.2	1.3	.
CC12CC(c3ccccc3O1)C(C(=O)OCc1ccccc1)C(=O)N2 (stereo not given)	13.2	38.2*	-1.8	-0.3	-2.7

Bioassay records deposited in PubChem by several laboratories.
